# Bioassay records deposited in PubChem BioAssay by Buhrlage Lab, Dana-Farber Cancer Institute and Novartis Institutes for BioMedical Research (Cambridge, Mass).
# USP8 inh = human USP8 deubiquitinase inhibition; purified USP8, Ub-rhodamine cleavage fluorescence, 30 min; inhibition, % at 20 µM; 47,000 tested, 4.2% active
# Target sequence (P40818 whole entry, looked up): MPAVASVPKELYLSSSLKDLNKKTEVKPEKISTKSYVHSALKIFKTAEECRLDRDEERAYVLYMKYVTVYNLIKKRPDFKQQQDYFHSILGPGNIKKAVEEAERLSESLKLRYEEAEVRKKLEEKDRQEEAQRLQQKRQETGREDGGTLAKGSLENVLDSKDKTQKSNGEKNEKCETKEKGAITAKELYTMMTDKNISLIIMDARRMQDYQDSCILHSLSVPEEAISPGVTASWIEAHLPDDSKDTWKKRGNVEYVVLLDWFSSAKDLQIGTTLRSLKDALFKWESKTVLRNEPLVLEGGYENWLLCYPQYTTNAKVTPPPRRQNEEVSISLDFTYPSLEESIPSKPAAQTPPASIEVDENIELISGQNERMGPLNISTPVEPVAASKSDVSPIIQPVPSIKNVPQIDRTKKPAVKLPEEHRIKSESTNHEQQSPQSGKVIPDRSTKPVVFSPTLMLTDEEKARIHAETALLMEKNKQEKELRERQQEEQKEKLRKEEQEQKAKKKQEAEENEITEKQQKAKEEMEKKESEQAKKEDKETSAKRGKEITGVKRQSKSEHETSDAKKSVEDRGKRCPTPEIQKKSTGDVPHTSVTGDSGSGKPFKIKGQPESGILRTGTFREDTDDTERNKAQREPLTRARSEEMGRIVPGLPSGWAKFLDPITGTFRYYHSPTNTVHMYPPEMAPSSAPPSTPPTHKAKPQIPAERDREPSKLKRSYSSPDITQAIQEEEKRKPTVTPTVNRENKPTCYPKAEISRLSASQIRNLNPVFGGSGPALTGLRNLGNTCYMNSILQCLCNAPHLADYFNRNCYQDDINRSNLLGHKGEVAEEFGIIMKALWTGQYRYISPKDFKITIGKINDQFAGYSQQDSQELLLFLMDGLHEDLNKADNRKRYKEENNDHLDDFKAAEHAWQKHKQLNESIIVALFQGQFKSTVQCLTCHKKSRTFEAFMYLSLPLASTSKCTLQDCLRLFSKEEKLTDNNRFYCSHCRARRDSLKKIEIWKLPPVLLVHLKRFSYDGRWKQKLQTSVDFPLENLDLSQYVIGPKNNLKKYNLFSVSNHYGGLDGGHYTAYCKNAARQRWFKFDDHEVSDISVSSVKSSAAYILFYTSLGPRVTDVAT
# USP17 block = human USP17-like deubiquitinase inhibition; 47,000 tested, 6.5% active; AID 1645855; purified USP17, Ub-rhodamine cleavage fluorescence, 3 h; inhibition, % at 50 µM; A8MUK1
# USP30 inh = inhibitors of human USP30 deubiquitinase. purified USP30, Ub-rhodamine cleavage fluorescence. inhibition, % at 25 µM. 47,000 tested, 5.3% active. AID 1645860
# USP28 block = blocks human USP28 ubiquitin-rhodamine cleavage; AID 1645857; Q96RU2; inhibition, % at 25 µM; purified USP28, Ub-rhodamine cleavage fluorescence, 30 min; 47,000 tested, 3% active
# Numbers without * were called inactive; i = inactive; . = no result shown. Compounds with a hit are over-represented: about 14% of the library has one in this group of screens. Cut-off read from the data, not from the text of the source: active = inhibition above about 30%; inactive = the rest.
SMILES,USP8 inh,USP17 block,USP30 inh,USP28 block
Cc1noc(-c2cc(=O)n(CC(=O)Nc3ccccc3Cl)c3ccccc23)n1,8.9,6.3,0.8,-4.9
Cn1c(=O)c2cc(S(=O)(=O)Nc3cccc(C(=O)O)c3)ccc2n(C)c1=O,-12.6,3.0,3.6,9.0
Cc1cc(C#N)c2c(C)ccc(C(C)C)cc1-2,2.9,2.9,15.2,57.9*
Cc1cccc(NC(=O)c2cc3cccnc3n(C)c2=O)c1,-8.3,-1.2,-36.5,31.4*
Cc1cc2nc(SCC(=O)c3ccc(O)cc3)[nH]c2cc1C,27.6,49.1*,26.6,9.6
CCN(CC)C(=O)N1CCCC(c2nc(C)ncc2-c2cc(C)no2)C1 (stereo not given),-9.8,-5.3,-12.5,-16.7
CCn1c(=O)c2cc(C(=O)Nc3ccc(OC)c(OC)c3)nn2c2ccccc21,-56.5,-11.0,-5.7,0.0
CCOc1ccc(Br)cc1S(=O)(=O)Nc1nc2ccccc2nc1Nc1ccc(OC)cc1OC,-7.1,-77.3,-229.3,-76.5
CC1(C(=O)NCc2ccccc2)CCN(C(=O)c2cccc(F)c2)CC1,2.9,-3.0,.,.
O=C(Cn1cnc(-c2noc(-c3cccc(F)c3)n2)c1)N1CCN(c2ccccc2)CC1,-1.0,-2.4,7.7,-0.6
CCn1c(CN2CCc3ccccc3C2)nc2cc(S(=O)(=O)N(C)C)ccc21,79.0*,34.3*,-42.2,4.9
COc1ccc(-c2cc3nc(C)cc(Nc4ccc(F)cc4)n3n2)cc1OC,-5.1,-2.0,84.8*,14.4
Cc1noc(-c2ccnc(-n3ncc(C(=O)NCc4ccc(Cl)cc4)c3C)c2)n1,-4.0,-1.0,3.8,2.5
CC1CCN(CC2C(=O)O[C@@]34[C@H]2CC[C@@H](C)[C@@H]3CC[C@@]2(C)O[C@@H]42)CC1 (stereo not given in full),0.0,-10.9,5.8,-1.1
COC(=O)c1c(C)[nH]c(C(=O)C(C)OC(=O)CCC2CCCC2)c1C (stereo not given),1.7,5.1,-8.3,79.4*
O=C(Nc1ccc2c(c1)OCCO2)C1=CCN(Cc2ccccc2F)CC1,-4.4,-3.7,4.2,39.7*
COc1cc2c(=O)n(CC3CCCO3)c(=O)n(CC(=O)Nc3ccc4c(c3)OCCO4)c2cc1OC (stereo not given),12.0,49.1*,38.0*,13.7
Cc1cc(C)cc(-n2ccn3cc(-c4cccc(Cl)c4)nc3c2=O)c1,25.5,45.1*,-34.7,-5.4
O=C(NCCS(=O)(=O)N1CCN(c2ccc(F)cc2)CC1)c1ccc(F)cc1,2.5,11.7,-2.5,6.0
O=C(c1ccncc1)N1CC[C@@H]2CN(Cc3ccc(Cl)cc3)S(=O)(=O)[C@@H]2CC1,-29.4,-15.0,-7.9,-6.6
CCN(c1ccccc1)S(=O)(=O)c1cc2[nH]c3c(c2cc1C)C(=O)CC(C)(C)C3,7.5,32.9*,18.2,5.6
Cc1nc(-c2csc(S(=O)(=O)Nc3ccccc3Cl)c2)no1,-2.5,5.4,-1.0,-4.3
Cc1cc(N2CCN(c3ncccn3)CC2)nc2ccc(NC(=O)Cn3nc([N+](=O)[O-])c(Br)c3C)cc12,29.5,64.5*,68.0*,42.2*
N#Cc1ccccc1S(=O)(=O)N1CCN(C(=O)C2Cc3ccccc3C(=O)O2)CC1 (stereo not given),18.7,10.9,24.1,12.6
Clc1ccc(-c2cnc3sc(NCCc4ccccn4)nn23)cc1,-2.3,8.0,21.8,1.5
SMILES,USP8 inh,USP17 block,USP30 inh,USP28 block
Cc1ccc(CSc2nnc(C3CCNCC3)o2)cc1,-135.3,-5.5,19.1,32.4*
CCn1ccc2c(cc(C(=O)Nc3cccc(F)c3)n2C)c1=O,-6.5,38.8*,12.5,42.8*
Cc1ccc(NC(=O)N2CCC3(CC2)N=C(c2ccccc2)C(=O)N3)cc1C,11.7,37.1*,23.5,7.8
O=C(Cc1cccc(F)c1)NCC(=O)Nc1nc2ccccc2[nH]1,-10.2,20.5,1.8,1.8
O=C(NC1CCCCC1)C(c1ccc(Cl)cc1)N(C(=O)c1cnccn1)c1ccc2c(c1)OCO2 (stereo not given),21.0,42.7*,-1.5,-0.5
Cc1cccc([C@H]2C[C@@H](O)[C@@H](O)[C@@H]2NCc2ccccc2)c1,3.8,-17.5,-12.5,-0.3
Cc1ccc(N(Cc2nc3nc(C)c(Cl)c(C)n3n2)C(=O)CC(C)C)cc1,1.6,-6.1,13.1,-0.7
COc1ccc2c(c1)CCc1c-2nc2ccccc2c1N1CCOCC1,5.3,-4.7,-20.6,2.9
Nc1c(-c2nc(-c3ccccc3)cs2)nnn1-c1ccccc1,2.9,7.6,.,.
Cc1ncc(-c2ccc3c(c2)OCO3)c(-c2nccs2)n1,-22.5,-154.9,i,-94.0
CCN(CC)c1nc(F)c2c(c1F)S(=O)(=O)CCN2Cc1ccccc1,94.7*,64.3*,23.7,15.7
O=S(=O)(c1ccc(F)c(F)c1)N1CCCCC1c1nnc(-c2ccccn2)o1 (stereo not given),-10.0,-3.1,-4.2,0.5
Cc1nnc(NCc2cccnc2)c2c1nnn2Cc1ccc(F)cc1,-11.1,10.7,6.1,34.3*
O=C1NC2(CCN(C(=O)c3cc(-c4ccco4)on3)CC2)Nc2ccccc21,17.7,22.7,10.8,2.4
CS(=O)(=O)N1CCN(c2ccccc2NC(=O)COc2ccc(Br)cc2)CC1,92.2*,93.4*,.,.
Cc1onc(C(=O)NCc2ccccc2)c1CN1CCOCC1,-3.2,.,-7.5,0.0
Cc1nnc(Nc2cccc(C3CCCN(CC(N)=O)C3)n2)s1 (stereo not given),5.1,7.9,30.1*,11.2
N#Cc1ccc(Cc2ncc(C(F)(F)F)cc2Cl)s1,0.3,2.7,-0.1,59.8*
Cc1cccc(C)c1OCCOC(=O)c1ccc(Cl)c(S(=O)(=O)N2CCCCCC2)c1,3.4,1.9,-2.4,0.1
CC1(C)OC(=O)[C@@]2(C)N[C@]1(C)C[C@@H]2C(=O)Nc1cccc2cccnc12,41.2*,6.7,-35.4,-8.3
Cc1ccc(CN2C(=O)Cc3c(C)nc(C4CCNCC4)nc32)cc1,-3.2,-22.9,-5.8,-0.2
CNC1CCc2cc(OC)c(OC)c(OC)c2-c2ccc(NCCc3ccccc3)c(=O)cc21 (stereo not given),3.2,-4.5,-55.1,-9.6
O=C(Nc1cccc(C(F)(F)F)c1)c1cc2c(s1)-c1ccccc1OC2,71.8*,.,70.2*,25.9
COc1ccc(-c2ccc3cc(C(=O)O)ccc3c2)cc1C12CC3CC(CC(C3)C1)C2,65.7*,-17.1,11.2,10.0
N#Cc1ccsc1NC(=O)CN1CCCC1c1ccc2c(c1)OCCCO2 (stereo not given),-26.4,-42.0,-102.8,-30.3
SMILES,USP8 inh,USP17 block,USP30 inh,USP28 block
COc1ccc(C(NCC(=O)Nc2ccc3[nH]c(=O)[nH]c3c2)c2ccccc2)cc1 (stereo not given),-1.9,-22.4,-105.9,-12.2
Cc1ccc(C)c(C(=O)NCc2noc(C3CCCCC3)n2)c1,6.2,-1.4,-1.3,7.0
Cc1ccc(NS(=O)(=O)c2cc(-c3[nH]ncc3C(=O)N3CCCCC3)oc2C)cc1,-10.5,-14.2,-27.7,-5.7
CN(CC(=O)Nc1ccc(Cl)cc1)c1cnn(-c2nc3ccccc3[nH]2)c(=O)c1Cl,30.4*,9.9,3.3,19.8
Cc1ccccc1-c1nc2c3c(C)c(C)n(-c4ccccn4)c3ncn2n1,-16.0,-33.4,-167.0,-51.0
Cc1ccc(S(=O)(=O)CCc2nc(S(=O)(=O)c3ccc(C)cc3)c(NCc3ccccc3)o2)cc1,15.5,6.6,15.9,14.2
